# GLP-1R inv ag: inverse agonists of human GLP-1 receptor | Potency, µM (top dose mostly 38.3 µM), for the others: top-dose activity change, negative = inhibition, usual class: inhibitors | AID 624417 | hit rate 1.6% among 410,000 | P43220 | HEK293 GLP-1R CRE-luciferase, luminescence, 24 h; GLP-1R form is constitutively active; further: on the % scale 0 is the no-effect control and ±100 the full control effect; nearly all actives have a fitted effect of over 55% in size
# Target sequence (P43220 whole entry, looked up): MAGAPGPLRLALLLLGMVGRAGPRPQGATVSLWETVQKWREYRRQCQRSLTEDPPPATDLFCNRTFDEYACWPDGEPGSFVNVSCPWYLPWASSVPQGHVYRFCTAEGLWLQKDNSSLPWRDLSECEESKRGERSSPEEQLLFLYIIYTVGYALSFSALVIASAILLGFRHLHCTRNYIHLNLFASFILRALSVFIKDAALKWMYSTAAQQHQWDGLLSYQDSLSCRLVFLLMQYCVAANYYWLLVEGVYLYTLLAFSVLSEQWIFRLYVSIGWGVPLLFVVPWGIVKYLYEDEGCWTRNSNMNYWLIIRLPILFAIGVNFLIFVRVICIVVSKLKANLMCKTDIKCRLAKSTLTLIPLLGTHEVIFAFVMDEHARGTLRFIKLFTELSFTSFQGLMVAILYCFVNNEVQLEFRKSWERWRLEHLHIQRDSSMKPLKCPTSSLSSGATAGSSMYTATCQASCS
#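 Stable HEK293 clone (constitutively active GLP-1R + cAMP-response luciferase); 200 cells/uL plated, 12 h pre-culture, compound 24 hr, 37 deg C/5% CO2; detection reagent 12 min RT; luminescence.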
# PTHR1 agonist: agonists of human PTHR1 parathyroid hormone receptor | Q03431 | HEK293 GP2 PTHR1 cells, GloSensor cAMP luminescence, 1 h | Potency, µM (highest dose often 115 µM), for inactives: at the highest dose activation, hits mostly activators | hit rate 0.075% among 410,000 | AID 743266; further: nearly all actives have a fitted effect of over 55% in size
#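 HEK-293-derived GP2 cells expressing PTHR1 and a GloSensor cAMP reporter, 3,000/well, plated overnight, given luciferin plus IBMX (each 0.5 mM as added) for 1 h at 37 °C, then compound for 1 h at 37 °C. Luminescence was read after 15 min at room temperature.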
# HEK293 tox: cytotoxicity in counter-screen for GLP-1R inverse agonists; HEK293 cAMP-luciferase reporter cells, luminescence, 24 h; Potency, µM (top dose mostly 38.3 µM), for the others: at the highest dose activity change, negative = inhibition, actives largely listed as inhibitors; hit rate 0.13% among 410,000; AID 624418;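 further: loss of luciferase light is scored as toxicity; on the % scale 0 is the no-effect control and ±100 the full control effect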
#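 Here, cytotoxicity is scored as loss of luminescence. The MLSMR collection was tested on cells seeded in medium containing 10% Nu serum, with a 24 hr compound exposure preceded by 12 hours of culture.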
# GLP1R ag: activates the human GLP-1 receptor; P43220; HEK293 GLP-1R CRE-luciferase, luminescence, 4-6 h; cells express a hypersensitive GLP-1R form; Potency, µM (series often up to 45.6 µM), for inactives: at the highest dose activation, most hits filed as activators; hit rate 0.007% among 380,000; further: % of control where 0% means no effect
# An asterisk follows results filed as active; i = inactive; ? = inconclusive; . = no result given; [ ] = remark or other dose. Most compounds without a hit are left out; they make up all but 1.7% or so of the library. The call rests on the fitted dose curve; in most records, active means well fitted curve in the direction sought with a large enough effect; inconclusive means small, poorly fitted or top-dose-only effect, or another doubt; inactive means no such curve, though single readings can be large; an effect the other way counts as inactive or inconclusive. Potency means the concentration at half of the fitted maximal effect.
SMILES,GLP-1R inv ag,PTHR1 agonist,HEK293 tox,GLP1R ag
Cc1cc(C)c(CN2CCN(C(=O)Cn3cnc4c(NCc5ccccc5)ncnc43)CC2)c(C)c1,8.91µM*,-28.2%,-3.1%,1.0%
COc1cc(S(=O)(=O)N2CCCCCC2)c(OC)cc1Br,4.47µM*,-25.7%,9.8%,2.5%
COC(=O)C1CCN(C(=O)COc2ccc(N(C)S(=O)(=O)c3ccc(C)cc3)cc2)CC1,11.7%,i,-0.5%,-8.1%
CCN(CCCNC(=O)c1ccc(Sc2ccc(Cl)cc2)c(NC(C)=O)c1)c1ccccc1,10µM*,-29.0%,-9.2%,.
C=CCC1(CC=C)CCCN1C(=O)c1cc(COc2ccc(F)c(F)c2)on1,2.82µM*,-68.7%,7.9%,4.0%
Cc1cc(C)cc(NC(=O)C(OC(=O)c2cccs2)c2ccccc2)c1 (configuration not stated),10µM*,-0.2%,3.2%,7.7%
CCN(CC)C(=O)c1cc(-c2ccc(Cl)cc2)on1,0.6%,-17.2%,-0.5%,.
Cc1oc2cc3oc(=O)c(CCC(=O)NCCN4CCOCC4)c(C)c3cc2c1C,36.2%,i,1.0%,6.0%
COc1ccc(/C=C2\SC(=N)N(c3nccs3)C2=O)cc1OC,10µM*,i,-28.6%,32.6%
O=C(C1CCC(=O)N(C2CCCC2)C1)N1CCN(Cc2cccc(F)c2)CC1 (configuration not stated),18.4%,i,-6.2%,-2.0%
Cc1ccc(C(C)C)cc1OCC(=O)NNC(=O)Nc1ccccc1,6.31µM*,-9.5%,-9.6%,5.6%
O=C(NCCN1CCOCC1)C1CC(=O)N(c2ccc(Cl)cc2)C1 (configuration not stated),6.7%,i,-8.3%,0.5%
CCOC(=O)c1ccc(NC(=O)C2(c3ccc(OC)cc3)CCOCC2)cc1,?,-15.9%[57.5 µM],-22.6%,0.6%
CN(C)CCCNc1cc(-c2ccccc2)nc2cc(-c3cccc(F)c3)nn12,3.55µM*,2.4%,?,-3.4%
CCCCCCC(=O)O[C@@H]1CC[C@H]2[C@@H]3CCc4cc(O)ccc4[C@H]3CC[C@]12C,.,.,.,1.2%
O=C(NCCCN1CCCC1)c1ccc2c(c1)N(Cc1ccccc1)CCS2,?,-21.2%,4.47µM*,3.4%
OC(CNc1ccnc2cc(Cl)ccc12)CNC1CCCCC1 (configuration not stated),?,i,5.01µM*,-11.9%
CCOC(=O)C1Nc2c(F)cc(C)cc2C2c3ccccc3CC12 (configuration not stated),10µM*,-34.8%,26.2%,-4.2%
Cc1ccc(-c2nc3cccc(C)n3c2Nc2ccc3c(c2)OCO3)o1,?,-10.9%,-8.6%,.
CC(C)NS(=O)(=O)c1ccc(Oc2ncc(C(F)(F)F)cc2Cl)cc1,?,-35.0%,-10.5%,8.4%
CCN(C(=O)c1ccc2c(c1)N(Cc1cccc(Cl)c1)C(=O)c1ccccc1S2=O)c1ccccc1 (configuration not stated),10µM*,i,-27.1%,.
Cc1ccc(OCc2nnc(SCC(=O)c3cccs3)n2-c2ccccc2)cc1C,10µM*,-1.3%[57.5 µM],-4.6%,15.0%
Cc1ccc(S(=O)(=O)Nc2ccc(NC(=O)Nc3ccc(F)cc3F)cc2)cc1,5.62µM*,-24.9%,-4.0%,2.2%
COCCn1c(SCC(=O)NCCCN2CCCC2=O)nc2sc3c(c2c1=O)CCCC3,40.8%,-10.9%,0.0%,15.8%
CC[C@@H](C(=O)n1nc(C)cc1C)[C@H](NS(=O)(=O)c1ccc(C)cc1)c1ccccc1,11.1%,i,2.9%,-12.6%
SMILES,GLP-1R inv ag,PTHR1 agonist,HEK293 tox,GLP1R ag
COc1ccc(-c2nc3ccccc3n2Cc2ccc(Cl)cc2)cc1,10µM*,i,-1.6%,.
COc1ccc(Oc2ccccc2/C=N/O)cc1,1µM*,-31.0%,8.0%,1.6%
Cc1ccc(S(=O)(=O)N(C)c2ccc(OCc3cccc(C)c3)cc2)cc1,2.82µM*,-12.3%,10.0%,-8.1%
Cc1ccccc1CNC(=O)CCSCc1cnn(-c2ccccc2)c1-n1cccc1,10µM*,-26.8%,-4.3%,.
Cc1cccc(NC(=O)CSc2nnc(-c3cc(C)n(-c4ccccc4)c3C)o2)c1C,?,-7.5%[57.5 µM],-7.0%,1.8%
CN(C)CCOC1c2ccccc2CCc2ccc3ccccc3c21 (configuration not stated),5.62µM*,-11.8%,?,1.9%
CC(C)c1ccc(S(=O)(=O)Nc2cc3c(cc2NCc2ccccc2)n(C)c(=O)n3C)cc1,-4.3%,-55.5%,-2.4%,6.5%
CC1CN(C(=O)CCC(=O)NCc2ccc(F)cc2)c2cc(Cl)ccc2O1 (configuration not stated),2.3%,23.9%,3.4%,.
Cn1cc(CN2CCC(CO)CC2)c(-c2ccc(Oc3ccccc3)cc2)n1,10µM*,i,-13.9%,3.2%
Cc1cc(C(=O)CSc2ccc3c(c2)OCCO3)c(C)n1C1CC1,?,-38.2%,-2.8%,14.7%
O=C(c1ccccc1)C(CN1CCCCC1)c1ccccc1 (configuration not stated),2.82µM*,-7.4%,?,-7.4%
CC1CCN(S(=O)(=O)c2cc(C(=O)NCc3ccc(N(C)C)cc3)n(C)c2)CC1,-15.7%,-16.5%,3.6%,0.8%
OC[C@@H]1CN(Cc2ccc(-c3ccccc3)cc2)C[C@H](n2cnc3c(NCc4ccc(F)cc4)ncnc32)O1,?,-41.7%,-22.0%,-5.4%
O=S(=O)(NCc1ccccc1F)NCc1ccccc1F,-5.3%,i,-3.5%,4.8%
CCOc1ccc(-c2nc(CSCC(=O)NC3CCN(Cc4ccccc4)CC3)c(C)o2)cc1,8.91µM*,-31.1%,5.7%,8.4%
O=C1NN(c2ccccc2)C(=O)/C1=C\c1ccccc1,?,-22.0%,-23.3%,9.9%
O=C(CN(c1cccc(Br)c1)S(=O)(=O)c1ccccc1)N1CCc2ccccc2C1,10µM*,-15.8%,3.7%,.
CSc1ccccc1NC(=O)CN(C)Cc1ccc(Br)cc1,7.08µM*,i,10.9%,17.4%
Nc1cc(C(=O)O)c(N)c2c1C(=O)c1ccccc1C2=O,?,i,?,-0.5%
Cc1ccc(CN2CCC(Oc3cccc(C(=O)NCc4cccnc4)c3)CC2)o1,-24.9%,i,-4.7%,-0.4%
